Test [1] can be described thus: qHTS assay to identify small molecule antagonists of the glucocorticoid receptor (GR) signaling pathway - cell viability counter screen (AID 720693). Also: nearly all actives have a fitted effect of over 55% in size. Also: potency is read from the fitted curve at half-maximal effect. On the technique in general: qHTS replaces the single test concentration by a dilution series.
The nature of test [2]: qHTS assay for identifying genotoxic compounds that show differential cytotoxicity against isogenic chicken DT40 cell lines with known DNA damage response pathways - wild type cell line (AID 743012). Also: nearly all actives have a fitted effect of over 60% in size. Also: potency is read from the fitted curve at half-maximal effect. A digest of the protocol:
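Using parental DT40 (300 cells/well), compounds delivered in DMSO incubate 40 h at 37 C/5% CO2. CellTiter-Glo reagent then stands 30 min at room temperature, and luminescence gives cell viability.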

Test [3] in a line: qHTS assay for identifying genotoxic compounds that show differential cytotoxicity against isogenic chicken DT40 cell lines with known DNA damage response pathways - Rev3 mutant cell line (AID 743014). Also: nearly all actives have a fitted effect of over 55% in size. Also: potency is read from the fitted curve at half-maximal effect.
The nature of test [4]: qHTS assay for identifying genotoxic compounds that show differential cytotoxicity against isogenic chicken DT40 cell lines with known DNA damage response pathways - Rad54/Ku70 mutant cell line (AID 743015). Also: nearly all actives have a fitted effect of over 60% in size. Also: potency is read from the fitted curve at half-maximal effect.
The nature of test [5]: qHTS assay to identify small molecule antagonists of the androgen receptor (AR) signaling pathway - cell viability counter screen (AID 743033; also: nearly all actives have a fitted effect of over 45% in size; also: potency is read from the fitted curve at half-maximal effect).
For test [6], the target named is Androgen receptor (Homo sapiens) (UniProt P10275). Kind of test: qHTS assay to identify small molecule agonists of the androgen receptor (AR) signaling pathway (AID 743036; active = well fitted activation curve with a large enough effect in the signal ratio in the repeat runs, with a control signal flat, not every such curve was filed as active; inconclusive = weak or mixed curves, or effect the other way; inactive = no such curve, though single readings can be large or run the other way; the % refers to the signal ratio). An outline of the steps: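 Fluorescence from a beta-lactamase FRET substrate served as read-out in AR-UAS-bla GripTite HEK293 cells. Cells were treated with DMSO-dissolved compounds for 16 h at 37C, then with LiveBLAzer B/G substrate for 2 h at room temperature.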
Androgen receptor (Homo sapiens), sequence (P10275 whole entry, looked up): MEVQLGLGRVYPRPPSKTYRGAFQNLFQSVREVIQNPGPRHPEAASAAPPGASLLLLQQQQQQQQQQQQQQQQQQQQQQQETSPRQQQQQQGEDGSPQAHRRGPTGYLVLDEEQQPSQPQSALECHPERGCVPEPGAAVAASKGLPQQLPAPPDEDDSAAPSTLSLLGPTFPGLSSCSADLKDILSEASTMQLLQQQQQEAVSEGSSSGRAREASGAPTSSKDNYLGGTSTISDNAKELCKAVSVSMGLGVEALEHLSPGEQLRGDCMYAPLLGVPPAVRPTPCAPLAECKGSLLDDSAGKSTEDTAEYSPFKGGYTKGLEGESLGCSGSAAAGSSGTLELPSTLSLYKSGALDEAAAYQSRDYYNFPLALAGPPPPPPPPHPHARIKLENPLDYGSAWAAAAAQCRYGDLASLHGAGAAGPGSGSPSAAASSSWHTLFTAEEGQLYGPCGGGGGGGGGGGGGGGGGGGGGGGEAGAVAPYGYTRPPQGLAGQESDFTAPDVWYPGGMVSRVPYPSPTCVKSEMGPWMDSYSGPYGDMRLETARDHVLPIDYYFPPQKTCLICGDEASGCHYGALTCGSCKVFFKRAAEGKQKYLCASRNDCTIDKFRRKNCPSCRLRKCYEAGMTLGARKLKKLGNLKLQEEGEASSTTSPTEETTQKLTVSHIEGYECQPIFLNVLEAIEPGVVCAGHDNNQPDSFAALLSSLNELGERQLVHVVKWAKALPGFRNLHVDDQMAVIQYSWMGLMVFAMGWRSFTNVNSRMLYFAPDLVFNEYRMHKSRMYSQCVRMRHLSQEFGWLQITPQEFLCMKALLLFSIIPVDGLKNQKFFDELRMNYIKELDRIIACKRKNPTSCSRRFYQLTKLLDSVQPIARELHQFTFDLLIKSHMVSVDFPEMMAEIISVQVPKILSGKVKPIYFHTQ

Test [7] shares this target. Kind of test: qHTS assay to identify small molecule agonists of the androgen receptor (AR) signaling pathway using the MDA cell line (AID 743040; also: nearly all actives have a fitted effect of over 20% in size). A digest of the protocol: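 MDA-kb2 breast carcinoma cells carrying MMTV-luciferase (responsive to AR and GR), plated 5 h then treated 16 h with compounds at 37C, 0% CO2. Read-out was ONE-Glo luminescence after 30 min at room temperature.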

A short description of test [8]: qHTS assay to identify small molecule antagonists of the androgen receptor (AR) signaling pathway using the MDA cell line - cell viability counter screen (AID 743041; also: nearly all actives have a fitted effect of over 45% in size; also: potency is read from the fitted curve at half-maximal effect). A digest of the protocol: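 MDA-kb2 AR-luc cells (MMTV-luciferase, AR/GR responsive) treated with compounds plus R1881 agonist for 16 h at 37C. CellTiter-Fluor added at 15.5 h; fluorescence read after 30 min in the same wells.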

Test [9] concerns the target Androgen receptor (Homo sapiens) (UniProt P10275). Kind of test: qHTS assay to identify small molecule antagonists of the androgen receptor (AR) signaling pathway using the MDA cell line (AID 743042; also: nearly all actives have a fitted effect of over 55% in size; also: potency is read from the fitted curve at half-maximal effect). A digest of the protocol:
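MDA-kb2 breast carcinoma cells carrying MMTV-luciferase (AR/GR responsive) were co-treated with compounds and the agonist R1881 for 16 h at 37C. Inhibition read as ONE-Glo luminescence; CellTiter-Fluor fluorescence measured in parallel for cytotoxicity.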

Test [10] can be described thus: qHTS assay to identify small molecule antagonists of the thyroid receptor (TR) signaling pathway - cell viability counter screen (AID 743064). Also: nearly all actives have a fitted effect of over 50% in size. Also: potency is read from the fitted curve at half-maximal effect. An outline of the steps:
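Fluorescence from CellTiter-Fluor, added after 23.5 h exposure at 37 °C, reported viability of GH3.TRE-Luc cells co-treated with compound and 1 nM T3. Measured in the same wells as the luciferase TR readout.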

Test [11] can be described thus: qHTS assay to identify small molecule antagonists of the thyroid receptor (TR) signaling pathway (AID 743065). Also: nearly all actives have a fitted effect of over 55% in size. Also: potency is read from the fitted curve at half-maximal effect. An outline of the steps:
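GH3.TRE-Luc rat pituitary cells (two TREs driving luciferase) were dosed with compound, then stimulated with 1 nM T3 (final) for 23.5 h at 37 C. ONE-Glo luminescence was the read-out, with CellTiter-Fluor fluorescence as the cytotoxicity counter-screen.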

Test [12] has as its system thyroid hormone receptor (rat, GH3 cells). Kind of test: qHTS assay to identify small molecule agonists of the thyroid receptor (TR) signaling pathway (AID 743066; calls by dose curve).
Test [13] addresses Estrogen receptor (Homo sapiens) (UniProt P03372). Kind of test: qHTS assay to identify small molecule antagonists of the estrogen receptor alpha (ER-alpha) signaling pathway (AID 743069; active = well fitted curve in the direction sought with a large enough effect in the signal ratio in the repeat runs, not every such curve was filed as active; inconclusive = weak or mixed curves, or effect the other way; inactive = no such curve, though single readings can be large or run the other way; the % refers to the signal ratio; also: potency is read from the fitted curve at half-maximal effect). A digest of the protocol: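 HEK293 ER-alpha-UAS-bla GripTite cells, held overnight in 2% charcoal-stripped FBS, 5,000 cells/well, preincubated 4 h, then compound plus 17beta-estradiol for 18 h at 37C. Beta-lactamase read by LiveBLAzer B/G FRET substrate, 2 h at room temperature.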

A short description of test [14]: qHTS assay to identify small molecule antagonists of the estrogen receptor alpha (ER-alpha) signaling pathway - cell viability counter screen (AID 743074; calls by dose curve;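 also: HEK293 cells carrying ER-alpha-UAS-bla reporter stimulated with 17beta-estradiol; nearly all actives have a fitted effect of over 45% in size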; also: potency is read from the fitted curve at half-maximal effect).
Test [15] has as its target Estrogen receptor (Homo sapiens) (UniProt P03372). Nature of the test: qHTS assay to identify small molecule agonists of the estrogen receptor alpha (ER-alpha) signaling pathway (AID 743075; calls by dose curve). Particulars: HEK293 ER-alpha-UAS-bla, beta-lactamase FRET ratio, 18 h; activation: at 70.1 µM (top of the series).
Test [16] shares this target. Nature of the test: qHTS assay to identify small molecule agonists of the estrogen receptor alpha (ER-alpha) signaling pathway using the BG1 cell line (AID 743079). Also: nearly all actives have a fitted effect of over 20% in size. Particulars: BG1Luc4E2 cells, ERE-luciferase agonist, 22 h.
The nature of test [17]: qHTS assay to identify small molecule antagonists of the estrogen receptor alpha (ER-alpha) signaling pathway using the BG1 cell line (AID 743080; calls by dose curve;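 also: BG1 cells stimulated with 17beta-estradiol alongside compound; nearly all actives have a fitted effect of over 25% in size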). An outline of the steps:
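BG1-Luc-4E2 cells (endogenous full-length ER-alpha, 4xERE luciferase) hormone-starved 5 days in charcoal-stripped FBS, plated 4,000/well for 24 h, then compound plus 17beta-estradiol for 21.5 h at 37 C; ONE-Glo luminescence read.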

A short description of test [18]: qHTS assay to identify small molecule antagonists of the estrogen receptor alpha (ER-alpha) signaling pathway using the BG1 cell line - cell viability counter screen (AID 743081).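 Also: compound given together with 17beta-estradiol as the ER stimulus; nearly all actives have a fitted effect of over 45% in size.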 Also: potency is read from the fitted curve at half-maximal effect.
The target of a further test is Aromatase (Homo sapiens) (UniProt P11511). Nature of the test: qHTS assay to identify aromatase inhibitors (AID 743083). Also: nearly all actives have a fitted effect of over 55% in size. Also: potency is read from the fitted curve at half-maximal effect.
Aromatase (Homo sapiens), sequence (P11511 whole entry, looked up): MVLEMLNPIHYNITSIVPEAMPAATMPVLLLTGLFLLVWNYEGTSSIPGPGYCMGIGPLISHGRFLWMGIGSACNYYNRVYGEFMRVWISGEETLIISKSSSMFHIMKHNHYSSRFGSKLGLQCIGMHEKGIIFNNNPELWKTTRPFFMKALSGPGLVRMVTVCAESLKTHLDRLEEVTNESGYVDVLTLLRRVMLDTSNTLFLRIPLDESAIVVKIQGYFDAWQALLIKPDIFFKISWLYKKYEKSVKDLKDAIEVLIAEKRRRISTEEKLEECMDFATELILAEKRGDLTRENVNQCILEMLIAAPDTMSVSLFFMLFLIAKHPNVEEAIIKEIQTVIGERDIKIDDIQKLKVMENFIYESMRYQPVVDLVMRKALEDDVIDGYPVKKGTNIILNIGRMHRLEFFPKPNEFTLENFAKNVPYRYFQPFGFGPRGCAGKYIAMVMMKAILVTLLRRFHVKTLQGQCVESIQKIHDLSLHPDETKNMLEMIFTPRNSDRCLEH
Test [19] in a line: qHTS assay to identify aromatase inhibitors - cell viability counter screen (AID 743084). Also: potency is read from the fitted curve at half-maximal effect.

Structures are written as SMILES. Values joined by “and” are separate entries in the source; they are usually repeats but may differ in a detail not shown here. Identical values can stand only once. Some structures have more than one record in an assay (separate samples or runs), and their calls can disagree. Active and inactive are the calls of the source. Unless noted, calls follow the shape of the dose curve; as a rule, active = well fitted curve in the direction sought with a large enough effect in the repeat runs; inconclusive = weak or mixed curves; inactive = no such curve, though single readings can be large; an effect the other way counts as inactive or inconclusive.
% is scaled to controls: 0 for no effect and ±100 for the full control effect.

Estrogen receptor (Homo sapiens), sequence (P03372 whole entry, looked up): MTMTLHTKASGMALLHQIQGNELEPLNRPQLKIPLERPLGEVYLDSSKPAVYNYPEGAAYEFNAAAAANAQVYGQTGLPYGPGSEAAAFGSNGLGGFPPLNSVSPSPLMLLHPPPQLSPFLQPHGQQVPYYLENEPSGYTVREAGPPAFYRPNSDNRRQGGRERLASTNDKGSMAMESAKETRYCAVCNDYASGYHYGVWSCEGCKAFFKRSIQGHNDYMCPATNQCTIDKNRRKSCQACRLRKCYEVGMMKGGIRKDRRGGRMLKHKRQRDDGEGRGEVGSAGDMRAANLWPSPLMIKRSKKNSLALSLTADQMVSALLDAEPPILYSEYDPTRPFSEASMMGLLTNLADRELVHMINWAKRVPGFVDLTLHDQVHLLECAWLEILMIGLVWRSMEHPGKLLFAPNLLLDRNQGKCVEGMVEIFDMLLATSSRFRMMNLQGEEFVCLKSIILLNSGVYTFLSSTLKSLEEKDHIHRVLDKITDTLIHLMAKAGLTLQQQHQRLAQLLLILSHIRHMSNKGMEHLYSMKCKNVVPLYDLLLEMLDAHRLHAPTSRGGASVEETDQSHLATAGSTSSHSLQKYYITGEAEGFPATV

For the molecule `NNC(=O)c1cccc(C(=O)NN)c1`, the Potency entry in test [1], in test [2], in test [3], in [4], in [5] and in test [6] was “inactive” throughout. In addition, the Potency result in test [7], in test [8], in test [9], in test [10], in [11] and in test [12] was “inactive” in each case. For the same molecule, the Potency result (in test [13]; in test [14]; in test [15]; in test [17]; in test [18]; with Aromatase (Homo sapiens)) was “inactive” throughout. Also, the Potency result in test [19] is “inactive”. The activation in test [16] (at 70.3 µM (top of the series)) is 4.33% (inactive).

With `CCc1cc(Cc2cc(CC)cc(C(C)(C)C)c2O)c(O)c(C(C)(C)C)c1`, the Potency is 11 µM (active) in test [1]; 21.7 µM (active) in test [2]; 19.3 µM (active) in [3]; 15.4 µM (active) in test [4]; 24.5 µM (active) in test [5]; 7.7 µM (active) in test [10]. Besides, the Potency is 6.11 µM (active) in test [11]; 15.5 µM (active) in test [14]; 68.6 µM (active) in test [18]; 30.6 µM (active) with Aromatase (Homo sapiens); 61.1 µM (active) in test [19]. The Potency entry in test [7], in test [8] and in test [12] was “inactive” in each case.

Turning to `Clc1ccc2nsnc2c1NC1=NCCN1`, the Potency result in [1], in [2], in [3], in test [4], in [5] and in test [8] was “inactive” each time. The Potency result in test [9], in test [10], in [11], in test [12], in test [13] and in test [14] was “inactive” each time. The Potency entry (in test [15]; in test [17]; in test [18]; with Aromatase (Homo sapiens); in [19]) was “inactive” throughout. Moreover, in test [16] (at 70.3 µM (top of the series)), the activation is 1.06% (inactive).

With `CCC(C)Nc1ccc(NC(C)CC)cc1` (stereo not given), the Potency in [1] was 44.5 µM (active); in test [2], 12.4 µM (active); in [3] it was 5.55 µM (active); in test [4], 6.99 µM (active); in [5] it was 12.5 µM (active); in test [8], 19.7 µM (active). For the same molecule, the Potency was 8.8 µM (active) in [9]; 14 µM (active) in test [10]; 14 µM (active) in test [11]; 22.3 µM [inconclusive] (active) in test [13]; 25 µM (active) in test [14]; 24.8 µM (active) in test [18]. Besides, the Potency is 3.93 µM (active) with Aromatase (Homo sapiens) and 8.8 µM (active) in [19]. For the same molecule, the Potency result in test [12] is “inactive”.

With `CN1CCC(Nc2ncc3ncnc(Nc4ccc(F)c(Cl)c4)c3n2)CC1`, the Potency entry in [1], in [5], in test [7], in test [9] and in test [14] was “inactive” throughout. Also, the Potency in test [2] was 13.3 µM (active); in test [3], 23.7 µM (active); in [4] it was 21.1 µM (active); in test [10] it was 11.9 µM (active); in test [11], 9.44 µM (active).

On to `CN1CCN(CCC(=O)N2c3ccccc3Sc3ccc(C(F)(F)F)cc32)CC1`, for which the Potency entry in [1], in test [5], in test [6], in test [7], in test [8] and in [9] was “inactive” each time. Moreover, the Potency entry (in [13]; in test [15]; in test [17]; in the test with Aromatase (Homo sapiens); in [19]) was “inactive” each time. The Potency in test [2] was 16.8 µM (active); in test [3], 13.3 µM (active); in test [4], 21.1 µM (active); in [10], 11.9 µM (active); in [11], 26.6 µM (active). Also, in [16] (at 70.3 µM (top of the series)), the activation was -0.0617% (inactive).

With `CCCCCCCCCCCCCCCCCC[N+](C)(C)Cc1ccccc1`, the Potency in test [1] is 19.7 µM (active); in [2], 0.978 µM (active); in [3], 0.777 µM (active); in test [4], 0.871 µM (active); in [5], 19.7 µM (active); in [8], 17.4 µM (active). The Potency in [9] was 12.3 µM (active); in test [11], 7.77 µM (active); in [14] it was 22.1 µM (active); with Aromatase (Homo sapiens), 21.9 µM (active); in [19], 49 µM (active). Moreover, the Potency result in test [12] was “inactive”.

On to `CCCCN1CCCC[C@H]1C(=O)Nc1c(C)cccc1C`, for which the Potency entry in test [1], in test [2], in [3], in [4], in [5] and in [6] was “inactive” each time. Moreover, the Potency entry in test [8], in test [10], in test [11], in [12], in test [13] and in test [14] was “inactive” each time. Also, the Potency result (in test [15]; in test [17]; in test [18]; with Aromatase (Homo sapiens); in test [19]) was “inactive” in each case. In test [16] (at 70.3 µM (top of the series)), the activation is -9.26% (inactive).

Consider `CCCCCCCCCCC=O`, for which the Potency result in test [1], in test [2], in test [3], in [4], in test [5] and in test [7] was “inactive” each time. In addition, the Potency result in test [9], in test [10], in test [11], in test [12], in test [14] and in test [18] was “inactive” in each case. The Potency result (in the test with Aromatase (Homo sapiens); in test [19]) was “inactive” throughout.

On to `C[C@@H](NCCCc1cccc(C(F)(F)F)c1)c1cccc2ccccc12`, for which the Potency is 13.4 µM (active) in test [1]; 5.31 µM (active) in test [2]; 5.96 µM (active) in [3]; 5.96 µM (active) in [4]; 19 µM (active) in test [5]; 7.5 µM (active) in test [10]. Also, the Potency was 8.41 µM (active) in [11], 23.9 µM (active) in test [14], 13.3 µM (active) in the test with Aromatase (Homo sapiens) and 21.1 µM (active) in test [19]. The Potency result in test [7] is “inactive”.

Consider `CCCC/C=C/CCCCO`, for which the Potency entry in test [1], in test [2], in [3], in test [4], in [5] and in test [8] was “inactive” in each case. The Potency entry in [10], in [11], in test [12], in test [13], in [14] and in test [15] was “inactive” in each case. In addition, the Potency result (in [17]; with Aromatase (Homo sapiens); in test [19]) was “inactive” each time.

On to `Clc1ccccc1C(c1ccccc1)(c1ccccc1)n1ccnc1`, for which the Potency entry in test [1], in test [8], in [12], in test [15], in test [18] and in test [19] was “inactive” each time. Further, the Potency is 5.07 µM (active) and 5.45 µM (active) in test [2]; 10.1 µM (active) and 15.4 µM (active) in test [3]; 8.04 µM (active) and 3.44 µM (active) in test [4]; 54.9 µM (active) in test [5]; 8.04 µM (active) and 21.7 µM (active) in test [10]; 3.59 µM (active) and 3.86 µM (active) in test [11]. In addition, the Potency in test [13] is 6.44 µM [inconclusive] (active) and 15.5 µM [inconclusive] (active); in [14] it was “inactive and 54.9 µM (active)”; with Aromatase (Homo sapiens), 4.52 µM (active) and 6.86 µM (active). For the same molecule, in test [16] (at 32.5 µM (top of the series)), the activation is -14.7% (inactive).

The record behind these values is PubChem BioAssay (Tox21).
